{"source": "PubChem BioAssay AID2284355", "about": "(EPA ToxCast)", "note": "Results filed as inconclusive are left out. Activity calls are given as the source filed them. The calls were made as follows: active = hit-call score of the fitted dose curve at least 0.9, where 1 is the maximum; inconclusive = response in the unintended direction; inactive = score below 0.9."}
{"tested_on": "rainbow trout Retinoid X Receptor beta (RXRb)", "experiment": "ATG_rtRXRb_EcoTox2: Attagene TRANS-FACTORIAL EcoTox-2 HepG2 Assay for rainbow trout Retinoid X Receptor beta (RXRb)", "method": "ATG_EcoTox2 is a cell-based, multiplexed assay created by modifying the existing Attagene TRANS-FACTORIAL system to include a panel of nuclear receptors from some or all the following species: human (Homo sapiens), african clawed frog (Xenopus laevis), rainbow trout (Oncorhynchus mykiss), japanese medaka (Oryzias latipes), and zebrafish (Danio rerio). The ECOTOX2-FACTORIAL format uses HepG2, a human liver cell line, with measurements taken at 24 hours after chemical dosing in a 24-well plate. ATG_rtRXRb_EcoTox2 is one of 29 assay components calculated in the ATG_EcoTox2 assay. It is designed to make measurements of mRNA induction, a form of inducible reporter, as detected with fluorescence intensity signals by Reverse transcription polymerase chain reaction (RT-PCR) and Capillary electrophoresis technology.The assay endpoint ATG_rtRXRb_EcoTox2 was analyzed in the positive analysis fitting direction relative to DMSO as the negative control and baseline of activity. Using a type of inducible reporter, measures of mRNA for gain-of-signal activity can be used to understand the reporter gene at the transcription factor-level as they relate to the gene RXRb. Furthermore, this assay endpoint can be referred to as a primary readout, because this assay has produced multiple assay endpoints where this one serves a reporter gene function. […]"}
{"smiles": "[Cl][Sn]([c]1ccccc1)([c]1ccccc1)[c]1ccccc1", "AC50": "119 nM (active)"}
